Results: PubChem BioAssay AID602481 (Broad Institute, 2012)
Among all 360,000 compounds or so, about 340 (0.094%) were called active. What follows is part of a selection rich in actives, with near analogues and random picks from the rest. Unmarked numbers belong to inactive results. Cut-off read from the data, not from the text of the source: active = inhibition above about 40%; inconclusive = no clear call, values can overlap the other calls; inactive = below that.

Tested on: 7,8-diaminopelargonic acid synthase BioA (Mycobacterium tuberculosis)
Assay: M. tuberculosis BioA enzyme inhibitors, primary screen, biochemical, plate reader, single point, HTS (AID 602481)
Details: purified M. tuberculosis BioA enzyme, at 9.99 µM, hits give high values

Row | Compound | inhibition
1 | CC1(C)CC(=O)C=C(c2ccc3ncccc3c2)C1 | 64.2% (active)
2 | C[C@@H]1CCCCO[C@H](CN(C)S(=O)(=O)c2cn(C)cn2)[C@@H](C)CN([C@@H](C)CO)C(=O)c2cc(NC(=O)CCC(F)(F)F)ccc2O1 | -0.672%
3 | CCCOc1cccc(C(=O)Nc2nnn(CCC)n2)c1 | -3.8%
4 | Cc1ccc(Cn2c(C)c3cnn(CC(=O)NCc4ccccn4)c(=O)c3c2C)cc1 | 8.47%
5 | Cc1nc2c(-c3ccc(F)cc3)c(C)nn2c(C)c1CCC(=O)NCc1ccco1 | -0.947%
6 | CN1C(=O)c2cc(NC(=O)c3cccc(F)c3)ccc2OC[C@H]2O[C@@H](CC(=O)NCc3ccccc3Cl)CC[C@@H]21 | 0.94%
7 | CC(C)(C)S(=O)N1Cc2cc(C(=O)O)nc(-c3cccc(-c4cc5ccccc5o4)c3)c2[C@@H]1CCO (stereo not given in full) | -0.446%
8 | C[C@@H]1CN([C@@H](C)CO)C(=O)c2c(c3ccccc3n2C)-c2ccccc2CO[C@H]1CN(C)Cc1cccc(C(=O)O)c1 | -1.04%
9 | CNC(=O)C[C@H]1CC[C@@H]2[C@H](COc3ccc(NC(=O)Nc4cccc(F)c4)cc3C(=O)N2C)O1 | 32%
10 | Cc1ccc(S(=O)(=O)N(C)C[C@@H]2Oc3c(NC(=O)C4CC4)cccc3C(=O)N([C@H](C)CO)C[C@H]2C)cc1 | -0.505%
11 | COc1ccccc1-c1n[nH]nc1C1=CC(=O)CC(C)(C)C1 | -1.72%
12 | O=C(C[C@H]1C[C@H]2c3cc(NC(=O)Nc4ccc(F)cc4)ccc3O[C@H]2[C@@H](CO)O1)NCC1CC1 | 0.529%
13 | C[C@@H](O)C#Cc1ccc2c(c1)O[C@@H](CN(C)Cc1cccnc1)[C@@H](C)CN([C@@H](C)CO)S2(=O)=O | 5.8%
14 | CN(C)C(=O)C[C@H]1C[C@H]2c3cc(NC(=O)Nc4ccc(C(F)(F)F)cc4)ccc3O[C@H]2[C@@H](CO)O1 | -0.072%
15 | CCN1[C@@H]2c3ccc(C4=CCCC4)c(=O)n3C[C@@H]2[C@@H](CO)[C@@H]1C(=O)NCc1ccccn1 | -3.69%
16 | Cc1nc(=O)c(-c2ccccc2)c(C)n1-c1ccc(Br)cc1 | 42.7% (active)
17 | CN1c2ccc(-c3ccccc3)cc2[C@H]2[C@H](CCN2C(=O)Cc2ccccn2)[C@H]1CO | 50.1% (active)
18 | O=C(C[C@H]1C[C@@H]2c3cc(NC(=O)CC4CC4)ccc3O[C@@H]2[C@@H](CO)O1)NCc1cc(F)ccc1F | -0.019%
19 | C[C@@H]1CN([C@H](C)CO)C(=O)c2cc(NC(=O)NC3CCCCC3)ccc2O[C@@H](C)CCCCO[C@H]1CN(C)S(C)(=O)=O | 1.27%
20 | O=C(Nc1cccc(F)c1)N1CCCCN2[C@H](CO)[C@H](c3ccc(C#CC4CC4)cc3)[C@@H]2C1 | 10.9%
21 | CCC(=O)Nc1ccc2c(c1)C(=O)N(C)[C@@H]1CC[C@H](CC(=O)NCc3ccccc3)O[C@H]1CO2 | -0.647%
22 | CN1c2ccc(-c3cccc(C#N)c3)cc2[C@@H]2[C@@H](CCN2C(=O)C2CCC2)[C@@H]1CO | 1.18%
23 | COc1ccc(S(=O)(=O)N(C)C[C@H]2OCCCC[C@H](C)Oc3ccc(NS(=O)(=O)c4c(C)noc4C)cc3C(=O)N([C@@H](C)CO)C[C@@H]2C)cc1 | -0.18%
24 | CCCN1C[C@H](C)[C@@H](OC)CN(C)C(=O)c2ccc(NC(=O)c3cnccn3)cc2OC[C@H]1C | -1.47%
25 | COc1cc(OC)cc(-c2nc3nc(C)c(CCC(=O)NCc4ccco4)c(C)n3n2)c1 | -1.9%
